Test results: PubChem BioAssay
Active and inactive are the calls of the source.

How the values were obtained:
[1] = binders of probe aFSTL3 on microarray, primary screen, stem cell growth factor project, biochemical, small-molecule microarray, fluorescence 635/667 (AID 1064); details: higher = more signal;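 also: measures binding of the biotinylated anti-FSTL3 antibody to printed compounds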
[2] = binders from COS7 lysate, DM2A8 probe, primary screen, torsin A project, cell lysate, small-molecule microarray, fluorescence 635/667 (AID 1065); details: higher = more signal, COS7 lysate expressing mutant human TOR1A
[3] = binders of probe aFGF2 on microarray, primary screen, stem cell growth factor project, biochemical, small-molecule microarray, fluorescence 635/667 (AID 1067); details: higher = more signal;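 also: measures binding of biotinylated aFGF2 protein to printed compounds on slides; z-score merges feature fluorescence and signal-to-noise across triplicate slides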
[4] = binders of probe aFGF10 on microarray, primary screen, stem cell growth factor project, biochemical, small-molecule microarray, fluorescence 635/667 (AID 1071); details: higher = more signal;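 also: score merges 667 nm spot intensity and signal to noise from triplicate slides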
[5] = target: Neurogenic locus notch homolog protein 2 (Homo sapiens) (UniProt Q04721); experiment: Notch2 binders on small-molecule microarrays, primary screen, biochemical, small-molecule microarray, 635 nm fluorescence, stem cell growth factors (AID 1073); details: Notch2 binding, higher = more signal
[6] = target: Pro-neuregulin-1, membrane-bound isoform (Homo sapiens) (UniProt Q02297); experiment: NRG1 binders on small-molecule microarrays, primary screen, psychiatric disease protein project, biochemical, small-molecule microarray, fluorescence 635/667 (AID 1075); details: NRG1 binding, 635 nm fluorescence, higher = more signal;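 also: score combines 667 nm spot fluorescence with signal to noise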
[7] = test system: Neuregulin-1 EGF-like domain; experiment: binders of neuregulin-1 EGF-like domain, primary screen, biochemical, small-molecule microarray, 635 nm fluorescence (AID 1081); details: small-molecule microarray binding, higher = more signal;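 also: binding of the protein to compounds printed on small-molecule microarray slides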
[8] = FRG1 promoter luciferase signal modulators, primary screen, FRG1 inhibition for FSHD, cell-based, C2C12 myotubes, firefly/Renilla luciferase, luminescence (AID 1084); details: higher = more signal, called active from +8 up or from −8 down
[9] = binders of probe aFST on microarray, primary screen, stem cell growth factor project, biochemical, small-molecule microarray, fluorescence 635/667 (AID 1086); details: higher = more signal;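 also: score merges 667 nm fluorescence with signal-to-noise of each printed compound spot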
[10] = binders of probe aHhip on microarray, primary screen, stem cell growth factor project, biochemical, small-molecule microarray, fluorescence 635/667 (AID 1087); details: higher = more signal;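 also: score merges spot fluorescence at 667nm with spot signal to noise ratio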

Chain of Neurogenic locus notch homolog protein 2 (Homo sapiens) (Q04721 whole entry, looked up, canonical isoform): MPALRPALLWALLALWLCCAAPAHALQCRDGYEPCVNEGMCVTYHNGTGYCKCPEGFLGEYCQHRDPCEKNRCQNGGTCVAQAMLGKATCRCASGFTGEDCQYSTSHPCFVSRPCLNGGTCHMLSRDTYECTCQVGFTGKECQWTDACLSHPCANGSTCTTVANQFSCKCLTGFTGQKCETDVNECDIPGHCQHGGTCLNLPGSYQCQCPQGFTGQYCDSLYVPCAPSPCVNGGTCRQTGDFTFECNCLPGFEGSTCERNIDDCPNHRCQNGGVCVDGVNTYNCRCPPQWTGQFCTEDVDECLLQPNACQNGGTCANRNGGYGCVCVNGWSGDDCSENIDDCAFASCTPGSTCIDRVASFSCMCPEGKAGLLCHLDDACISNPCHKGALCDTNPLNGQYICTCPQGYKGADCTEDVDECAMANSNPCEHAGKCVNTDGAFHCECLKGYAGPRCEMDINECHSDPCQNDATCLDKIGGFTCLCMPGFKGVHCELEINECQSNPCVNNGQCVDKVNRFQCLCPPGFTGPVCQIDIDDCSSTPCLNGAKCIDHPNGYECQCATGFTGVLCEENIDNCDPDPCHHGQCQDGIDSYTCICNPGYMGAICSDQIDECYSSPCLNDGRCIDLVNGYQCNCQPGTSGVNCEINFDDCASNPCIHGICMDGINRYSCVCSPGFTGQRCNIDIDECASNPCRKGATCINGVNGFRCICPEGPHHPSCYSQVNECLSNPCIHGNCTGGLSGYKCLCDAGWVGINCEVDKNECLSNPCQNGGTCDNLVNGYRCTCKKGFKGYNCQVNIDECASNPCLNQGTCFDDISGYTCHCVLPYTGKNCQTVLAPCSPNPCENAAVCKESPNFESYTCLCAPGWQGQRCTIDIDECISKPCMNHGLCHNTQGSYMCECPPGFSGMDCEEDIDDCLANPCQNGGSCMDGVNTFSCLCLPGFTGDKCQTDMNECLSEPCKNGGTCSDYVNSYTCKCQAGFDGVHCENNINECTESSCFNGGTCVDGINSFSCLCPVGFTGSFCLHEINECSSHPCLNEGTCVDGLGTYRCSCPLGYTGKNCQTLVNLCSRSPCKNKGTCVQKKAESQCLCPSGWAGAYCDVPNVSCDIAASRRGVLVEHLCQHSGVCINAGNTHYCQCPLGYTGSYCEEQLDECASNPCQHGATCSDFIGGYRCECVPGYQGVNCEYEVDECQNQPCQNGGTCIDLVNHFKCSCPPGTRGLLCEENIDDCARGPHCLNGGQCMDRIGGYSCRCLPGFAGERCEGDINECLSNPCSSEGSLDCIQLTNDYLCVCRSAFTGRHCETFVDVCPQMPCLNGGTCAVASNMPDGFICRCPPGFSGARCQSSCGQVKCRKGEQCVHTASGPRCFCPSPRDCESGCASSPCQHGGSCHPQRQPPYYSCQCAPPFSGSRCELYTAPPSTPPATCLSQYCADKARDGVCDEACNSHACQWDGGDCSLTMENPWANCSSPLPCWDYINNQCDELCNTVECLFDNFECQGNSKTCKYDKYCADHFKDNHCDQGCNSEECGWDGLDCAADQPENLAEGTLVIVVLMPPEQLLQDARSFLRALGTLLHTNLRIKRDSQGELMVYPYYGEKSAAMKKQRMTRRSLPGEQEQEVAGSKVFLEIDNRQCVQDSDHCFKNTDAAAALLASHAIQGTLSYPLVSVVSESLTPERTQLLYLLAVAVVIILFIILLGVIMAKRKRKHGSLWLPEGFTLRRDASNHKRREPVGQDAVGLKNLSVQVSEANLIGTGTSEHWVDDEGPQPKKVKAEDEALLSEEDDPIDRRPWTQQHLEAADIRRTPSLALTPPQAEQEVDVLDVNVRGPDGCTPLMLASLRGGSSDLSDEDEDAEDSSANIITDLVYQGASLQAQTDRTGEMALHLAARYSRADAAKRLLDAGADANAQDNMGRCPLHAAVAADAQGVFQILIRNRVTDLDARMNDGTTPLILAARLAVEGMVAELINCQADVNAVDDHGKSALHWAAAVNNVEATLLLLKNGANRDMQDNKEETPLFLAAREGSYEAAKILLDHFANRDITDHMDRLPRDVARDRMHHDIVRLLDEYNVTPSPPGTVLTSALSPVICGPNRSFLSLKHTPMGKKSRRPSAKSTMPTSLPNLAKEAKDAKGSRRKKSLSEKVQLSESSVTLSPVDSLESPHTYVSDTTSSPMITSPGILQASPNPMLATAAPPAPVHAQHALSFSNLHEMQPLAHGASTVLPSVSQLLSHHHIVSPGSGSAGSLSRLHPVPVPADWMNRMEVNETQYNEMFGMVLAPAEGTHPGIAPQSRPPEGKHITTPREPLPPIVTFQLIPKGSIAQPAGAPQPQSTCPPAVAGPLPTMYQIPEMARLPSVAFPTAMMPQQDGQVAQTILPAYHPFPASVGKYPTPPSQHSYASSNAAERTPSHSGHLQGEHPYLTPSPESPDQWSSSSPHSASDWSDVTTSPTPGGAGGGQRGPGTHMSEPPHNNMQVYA
Chain of Pro-neuregulin-1, membrane-bound isoform (Homo sapiens) (Q02297 whole entry, looked up, the tested form may be a part, canonical isoform): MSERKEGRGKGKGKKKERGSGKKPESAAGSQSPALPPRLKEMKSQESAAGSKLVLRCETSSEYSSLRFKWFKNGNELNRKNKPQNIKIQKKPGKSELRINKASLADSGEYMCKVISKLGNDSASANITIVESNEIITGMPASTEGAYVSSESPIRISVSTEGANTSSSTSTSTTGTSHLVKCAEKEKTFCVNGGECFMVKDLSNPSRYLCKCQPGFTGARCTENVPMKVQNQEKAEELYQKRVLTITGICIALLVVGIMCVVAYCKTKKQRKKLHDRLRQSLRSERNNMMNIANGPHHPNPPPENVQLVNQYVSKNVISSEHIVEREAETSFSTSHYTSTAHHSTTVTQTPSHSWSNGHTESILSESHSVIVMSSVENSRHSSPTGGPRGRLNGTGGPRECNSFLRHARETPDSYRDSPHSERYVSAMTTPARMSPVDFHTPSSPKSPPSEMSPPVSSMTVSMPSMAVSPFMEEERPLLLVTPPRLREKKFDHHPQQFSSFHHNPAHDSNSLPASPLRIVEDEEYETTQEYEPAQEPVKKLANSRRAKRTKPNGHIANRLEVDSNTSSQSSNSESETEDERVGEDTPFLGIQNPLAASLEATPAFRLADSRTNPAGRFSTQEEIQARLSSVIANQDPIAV

Structure (SMILES) | composite z-score [1] | composite z-score [2] | composite z-score [3] | composite z-score [4] | composite z-score [5] | composite z-score [6] | composite z-score [7] | z-score [8] | composite z-score [9] | composite z-score [10]
CC(C)[C@H]1NC(=O)[C@@]23C(=O)N[C@@H](Cc4ccccc4)C2[C@H](C)[C@@]2(C)O[C@H]2C3/C=C/CCC/C=C/CNC(=O)[C@H](Cc2ccccc2)NC1=O (stereo not given in full) | -0.245 | 0.719 | -0.147 | -0.0587 | 0.046 | 1.57 | 1.22 | 0.966 (inactive) | -0.419 | -0.319
O=C1O[C@H](c2ccccc2)[C@H](c2ccccc2)N2[C@H]1[C@@H](C(=O)O)[C@]1(C(=O)Nc3ccc(C#CC4(O)CCCCCC4)cc31)[C@H]2c1ccc(O)cc1 | -0.252 | 0.128 | -0.166 | 0.439 | -0.0475 | 1.28 | 0.866 | -0.278 (inactive) | -0.247 | -0.134
COc1ccc(NC(=O)O[C@H]2[C@@H]3OC(=O)[C@H](Cc4cccc(Br)c4)C/C=C/C[C@@H](Cc4cccc(Br)c4)C(=O)O[C@H]3[C@@H](OC)O[C@@H]2CO)cc1 | 0.0355 | 1.4 | 0.0929 | 0.579 | 0.935 | 0.558 | 0.453 | 3.13 (inactive) | 0.421 | 0.285
NC(=O)[C@H]1[C@@H]2C(=O)O[C@@H](c3ccccc3)[C@@H](c3ccccc3)N2[C@@H](c2ccc(O)cc2)[C@]12C(=O)Nc1ccc(C#CC3=CCCCC3)cc12 | 0.124 | 0.813 | -0.0979 | -0.105 | -0.734 | 1.22 | 1.25 | 1.23 (inactive) | 0.0569 | -0.406
C=C[C@@H](OC)[C@H](OC(=O)Nc1ccc(SC)cc1)c1ccc(OCCO)cc1 | 0.0275 | 0.363 | 0.0166 | 0.485 | 0.794 | 1.43 | 1.33 | 6.53 (inactive) | 0.574 | 0.675
CCCCC(=C=CC[C@H](O)c1ccc(OCCO)cc1)C[C@H](O)COCc1ccccc1 | -0.117 | -0.366 | -0.0409 | 0.692 | -0.238 | 1.06 | 0.879 | -0.947 (inactive) | -0.0834 | 0.152
C=C(/C(=C/C[C@@H](OC(C)=O)c1ccc(CO)o1)c1cc(C(=O)OC)ccc1OC)C(C)C | -0.245 | -0.02 | -0.076 | 0.938 | 1.18 | 1.18 | 1.21 | -0.0698 (inactive) | -0.0417 | -0.0618
COC(=O)C1N=C(c2ccc(OCCCO)cc2)N(c2ccccc2)O1 (stereo not given) | 0.397 | 0.148 | -0.0189 | 1.17 | 1.54 | 1.1 | 0.913 | 2.35 (inactive) | 0.897 | -0.317
CC(C)(C)OC(=O)CC[C@]12N=C(c3ccc(OCCCO)cc3)O[C@H]1c1ccccc1N(Cc1ccccc1)C2=O | 0.555 | 0.178 | 0.0436 | 0.329 | 0.0567 | 0.457 | 1.13 | -1.7 (inactive) | 0.259 | -0.187
O=C1OCCC/C=C\[C@H]2OC34C=CCN(c5ccc6ccccc6c5)C(=O)[C@H]3N(CCCO)C(=O)[C@@H]4C12 (stereo not given in full) | -0.0204 | 0.994 | -0.101 | -0.316 | -0.631 | 0.437 | 0.626 | 1.2 (inactive) | -0.72 | -0.12
O=C1O[C@H](c2ccccc2)[C@H](c2ccccc2)N2[C@H]1[C@@H](C(=O)N1CCCCCCC1)[C@]1(C(=O)Nc3ccc(C#CC4(O)CCCCCC4)cc31)[C@H]2c1ccccc1OCCO | 4 | 2.61 | 0.935 | 1.46 | 1.83 | 2.5 | 1.33 | -1.5 (inactive) | 3.82 | 1.9
Cc1ccc(N2C(=O)c3ccccc3[C@](C)(C(=O)NCc3ccccc3)[C@@H]2c2ccc(CO)cc2)nc1 | 0.625 | 0.0083 | 0.0898 | -0.369 | -0.378 | 0.64 | 0.635 | 0.101 (inactive) | 0.0665 | 1.07
CC1CC/C=C\[C@H]2OC34C=CCN(C(C)(C)C)C(=O)[C@H]3N(C(CO)C(C)C)C(=O)[C@@H]4C2C(=O)O1 (stereo not given in full) | -0.259 | 2.01 | -0.141 | 0.323 | -0.147 | 0.867 | 1.5 | 1.44 (inactive) | -0.0219 | -0.318
[N-]=[N+]=NCc1ccccc1[C@@H]1OC(c2ccc(OCCCO)cc2)=N[C@]1(Cc1ccccc1)C(=O)NCCN1CCOCC1 | 0.32 | 0.0026 | 0.159 | 1.1 | 1.4 | 1.25 | 1.23 | 0.106 (inactive) | 1.09 | -0.126
COCCOC(=O)N1C(=O)[C@@]2(c3cc(C#CCC(C(=O)OC)C(=O)OC)ccc31)[C@H](C(=O)NC[C@H](O)c1ccccc1)[C@H]1C(=O)O[C@H](c3ccccc3)[C@H](c3ccccc3)N1[C@@H]2c1ccc(O)cc1 | -0.0562 | 0.498 | -0.0647 | 0.954 | 0.269 | 1.01 | 1.28 | -0.81 (inactive) | 1.04 | 0.213
COC(=O)C1=CC(CCCO)=CC(c2ccc(CN3CCCC3)cc2)N(Cc2cc3c(cc2Br)OCO3)C=C1C(=O)OC (stereo not given) | 0.942 | 1.66 | 0.19 | 1.26 | 1.61 | 2.4 | 1.18 | 0.046 (inactive) | 1.97 | 0.0605
O=C1C2C=CC(C(O)C=Cc3ccc([N+](=O)[O-])cc3)N(Nc3ccccc3)C2C(=O)N1c1ccccc1 (stereo not given) | -0.134 | -0.0552 | 0.183 | 0.995 | 1.59 | 1.7 | 0.967 | -0.028 (inactive) | 1.22 | -0.0237

Structure (SMILES) | composite z-score [1] | composite z-score [2] | composite z-score [3] | composite z-score [4] | composite z-score [5] | composite z-score [6] | composite z-score [7] | z-score [8] | composite z-score [9] | composite z-score [10]
C=CCOC(=O)[C@H]1[C@@H]2C(=O)O[C@@H](c3ccccc3)[C@@H](c3ccccc3)N2[C@@H](c2ccc(OCCOC(=O)[C@H]3C[C@H]4C(=O)N[C@@H](CCCCNC(C)=O)C(=O)N4[C@H]3c3cccc(OCCO)c3)cc2)[C@]12C(=O)Nc1ccc(I)cc12 | 0.276 | 1.01 | -0.144 | 0.818 | 0.656 | 1.29 | 1.26 | 0.29 (inactive) | 2.65 | 0.215
CN(C)C(=O)[C@@]1(Cc2ccccc2N=[N+]=[N-])N=C(c2ccc(OCCCO)cc2)O[C@H]1c1ccccc1 | 0.657 | 0.687 | 0.0282 | 0.359 | 1.63 | 1.2 | 1.32 | -1.75 (inactive) | 1.23 | 0.294
CCN(CC)c1ccc(N2CC=CC34O[C@@H]5/C=C\CCC(C)OC(=O)C5[C@H]3C(=O)N(C(C)CO)[C@@H]4C2=O)cc1 (stereo not given in full) | -0.0462 | -0.362 | -0.116 | -0.244 | -1.06 | 0.168 | -0.527 | 0.355 (inactive) | -0.293 | -0.652
O=C1O[C@H](c2ccccc2)[C@H](c2ccccc2)N2[C@H]1[C@@H](C(=O)Nc1nc3ccccc3s1)[C@]1(C(=O)Nc3ccc(C#CC4=CCCCC4)cc31)[C@H]2c1ccc(O)cc1 | -0.384 | 0.255 | -0.0281 | 0.352 | 0.747 | 1.44 | 1.1 | -0.305 (inactive) | 0.845 | -0.0994
CCC(CC)C(O)C1C=CC2C(=O)N(c3ccccc3)C(=O)C2N1Nc1ccc([N+](=O)[O-])cc1 (stereo not given) | 0.453 | -0.0903 | 0.22 | 0.848 | 1.56 | 1.07 | 1.26 | -1.91 (inactive) | 0.944 | 0.327
C=CCC(OC(C)=O)[C@@H]1[C@@H](N(Cc2cc3ccccc3o2)C(=O)c2ccc(-c3ccccc3)cc2)c2cc(OCCCO)ccc2N1C(=O)Cc1ccc(OC)cc1 (stereo not given in full) | -0.0413 | -0.183 | -0.0002 | 0.248 | 0.0777 | 0.0526 | -0.353 | -0.802 (inactive) | 0.331 | -0.189
O=C1[C@@]23C=C(Br)[C@H](C[C@@H]2COC3)[C@@]12CO2 | -0.325 | 0.422 | -0.112 | 0.38 | 0.32 | 0.0504 | 0.0447 | -0.214 (inactive) | 0.159 | -0.268
Cc1ccc(S[C@]2(C(=O)NCC(C)C)CC(=O)N(C3Cc4ccccc4C3)[C@@H]2c2ccc(CO)cc2I)cc1 | 0.757 | -0.5 | -0.0238 | 0.166 | -1.01 | 0.123 | -0.126 | -1.83 (inactive) | 0.962 | 0.513
O=C1N(CCS(=O)(=O)c2ccccc2)Cc2ccccc2[C@@H]2OC(c3ccc(OCCCO)cc3)=N[C@]12CCS(=O)(=O)c1ccccc1 | 0.215 | 0.675 | 0.115 | 0.507 | 1.66 | 1.46 | 1.39 | -2.06 (inactive) | 1.18 | 0.0053
C=CCC(OC(C)=O)[C@@H]1[C@@H](N(Cc2cccc3ccccc23)C(=O)Cc2ccc(F)cc2)c2cc(OCCCO)ccc2N1C(=O)c1ccc(-c2ccccc2)cc1 (stereo not given in full) | 0.873 | -0.302 | -0.0427 | -0.387 | -0.648 | -0.61 | -0.802 | -1.83 (inactive) | 0.392 | -0.14
C=CCNC(=O)[C@H]1[C@@H]2C(=O)O[C@@H](c3ccccc3)[C@@H](c3ccccc3)N2[C@@H](c2ccc(OCCO)cc2)[C@]12C(=O)Nc1ccc(C#CCNC(N)=O)cc12 | 0.264 | 0.311 | 0.0015 | 0.641 | 0.112 | 0.883 | 0.817 | -0.651 (inactive) | 1.28 | 0.0623
CC(C)(C)OC(=O)CC[C@]1(C(=O)N2CCCCC2)COC(c2ccc(OCCCO)cc2)=N1 | 0.161 | 1.05 | 0.0159 | 1.2 | 1.6 | 1.35 | 1.15 | -2.51 (inactive) | 0.372 | 0.0373
Cc1ccc([C@H]2C(C(=O)O)=C[C@@H](C(C)(C)C)N2S(=O)(=O)c2ccc(C)cc2)cc1 | 0.137 | -0.0985 | 0.17 | 0.965 | 1.55 | 1.54 | 1.17 | -2.04 (inactive) | 0.734 | 0.235
CCOC(=O)C1=CC[C@@H](c2ccccc2)N(S(=O)(=O)c2ccc(C)cc2)[C@H]1C=Cc1ccccc1 | 0.162 | -0.0855 | -0.04 | 0.694 | 0.471 | 0.941 | 0.918 | -3.49 (inactive) | 0.47 | 0.0373
CCOC(=O)C[C@H]1[C@H](OC(=O)c2ccccc2-c2ccccc2)[C@@H](NC(=O)c2ccccc2)c2cc(OCCCO)ccc2N1C(=O)c1ccccc1 | -0.304 | 0.0919 | -0.0885 | 0.585 | 0.494 | 0.127 | 0.0357 | 0.0899 (inactive) | 0.0801 | 0.0274
C[C@]1(C(=O)NCCN2CCOCC2)c2ccccc2C(=O)N(Cc2cc(F)cc(C(F)(F)F)c2)[C@H]1c1ccc(CO)cc1 | 0.0545 | 0.933 | -0.141 | -0.762 | -0.387 | 1.06 | 1.47 | -1.54 (inactive) | 1.16 | -0.0994
